# Experimental data reported in paper PMC7862700, “An all-to-all approach to the identification of sequence-specific readers for epigenetic DNA modifications on cytosine”.
# Experiments:
# Assay in all cases: DAPPL (digital affinity profiling via proximity ligation, sequencing); 10 mM Tris-HCl pH 7.5, 50 mM NaCl, 1 mM DTT, 4% glycerol, room temperature, 30 min; GST-TFs on glutathione beads, 16-mer random dsDNA library, 0.1% formaldehyde crosslink after washing; high values mean tight binding
# Settings in all cases: protein: recombinant; tags: N-terminal GST; dsDNA, one strand shown
# FLI1 = target: T1, FLI1 (Homo sapiens, UniProt Q01543 1-452)
# T1 sequence: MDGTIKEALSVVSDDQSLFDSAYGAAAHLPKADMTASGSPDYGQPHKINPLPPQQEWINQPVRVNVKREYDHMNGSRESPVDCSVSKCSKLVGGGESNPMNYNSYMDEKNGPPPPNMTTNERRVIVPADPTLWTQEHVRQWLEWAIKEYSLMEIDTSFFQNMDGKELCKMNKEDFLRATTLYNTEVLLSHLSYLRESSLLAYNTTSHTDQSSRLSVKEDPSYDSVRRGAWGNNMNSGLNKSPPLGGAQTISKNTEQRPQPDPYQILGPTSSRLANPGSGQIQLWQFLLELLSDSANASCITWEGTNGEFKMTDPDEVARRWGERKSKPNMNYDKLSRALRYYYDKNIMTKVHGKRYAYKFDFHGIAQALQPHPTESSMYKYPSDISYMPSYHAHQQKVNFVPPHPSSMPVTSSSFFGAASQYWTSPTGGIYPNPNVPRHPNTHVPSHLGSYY
# Outline: (§1)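 Binding signal is each hexamer's read frequency for a factor divided by its frequency in the tag-only sample. The factors were GST-fused human transcription factors from yeast, captured on glutathione beads, DNA-barcoded and pooled with that sample. Pools were incubated with 200 nmole of a random double-stranded 16-mer DNA library in Tris/NaCl/DTT/glycerol buffer at room temperature for 30 min, then washed, crosslinked with 0.1% formaldehyde, proximity-ligated with BsaI/T4 ligase (1 h, 37 °C), PCR-amplified and sequenced on an Illumina NextSeq500.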
# GABPA = target: T2, GABPA (Homo sapiens, UniProt Q06546 1-454)
# T2 sequence: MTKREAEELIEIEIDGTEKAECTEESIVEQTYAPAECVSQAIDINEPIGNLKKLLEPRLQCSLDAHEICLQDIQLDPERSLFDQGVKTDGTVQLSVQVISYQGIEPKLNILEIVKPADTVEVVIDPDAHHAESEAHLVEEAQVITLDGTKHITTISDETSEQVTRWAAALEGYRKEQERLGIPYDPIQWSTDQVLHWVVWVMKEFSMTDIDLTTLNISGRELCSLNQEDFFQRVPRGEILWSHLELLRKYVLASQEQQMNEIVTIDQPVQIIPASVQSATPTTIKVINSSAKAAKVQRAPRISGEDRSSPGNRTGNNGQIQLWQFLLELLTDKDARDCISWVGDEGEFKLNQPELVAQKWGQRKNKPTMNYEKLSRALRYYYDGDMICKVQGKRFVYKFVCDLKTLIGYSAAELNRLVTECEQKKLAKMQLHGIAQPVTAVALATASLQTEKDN
# Outline: as §1
# ERG = target: T3, ERG (Homo sapiens, UniProt P11308 1-479)
# T3 sequence: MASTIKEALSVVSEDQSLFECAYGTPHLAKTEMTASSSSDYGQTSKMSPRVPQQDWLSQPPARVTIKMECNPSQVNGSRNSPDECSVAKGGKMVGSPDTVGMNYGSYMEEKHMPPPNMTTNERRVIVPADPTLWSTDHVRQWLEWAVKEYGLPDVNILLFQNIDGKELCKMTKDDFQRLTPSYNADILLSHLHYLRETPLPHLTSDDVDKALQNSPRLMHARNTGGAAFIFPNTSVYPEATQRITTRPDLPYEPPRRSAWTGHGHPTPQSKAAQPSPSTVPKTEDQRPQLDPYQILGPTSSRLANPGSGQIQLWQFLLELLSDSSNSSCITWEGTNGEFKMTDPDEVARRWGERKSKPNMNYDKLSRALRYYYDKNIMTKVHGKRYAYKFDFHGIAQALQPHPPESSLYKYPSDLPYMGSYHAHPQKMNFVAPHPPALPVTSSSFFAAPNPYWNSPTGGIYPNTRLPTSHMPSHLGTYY
# Outline: as §1
# ELF1 = ELF1 (Homo sapiens, UniProt P32519 1-619)
# Sequence of ELF1 (P32519 whole entry): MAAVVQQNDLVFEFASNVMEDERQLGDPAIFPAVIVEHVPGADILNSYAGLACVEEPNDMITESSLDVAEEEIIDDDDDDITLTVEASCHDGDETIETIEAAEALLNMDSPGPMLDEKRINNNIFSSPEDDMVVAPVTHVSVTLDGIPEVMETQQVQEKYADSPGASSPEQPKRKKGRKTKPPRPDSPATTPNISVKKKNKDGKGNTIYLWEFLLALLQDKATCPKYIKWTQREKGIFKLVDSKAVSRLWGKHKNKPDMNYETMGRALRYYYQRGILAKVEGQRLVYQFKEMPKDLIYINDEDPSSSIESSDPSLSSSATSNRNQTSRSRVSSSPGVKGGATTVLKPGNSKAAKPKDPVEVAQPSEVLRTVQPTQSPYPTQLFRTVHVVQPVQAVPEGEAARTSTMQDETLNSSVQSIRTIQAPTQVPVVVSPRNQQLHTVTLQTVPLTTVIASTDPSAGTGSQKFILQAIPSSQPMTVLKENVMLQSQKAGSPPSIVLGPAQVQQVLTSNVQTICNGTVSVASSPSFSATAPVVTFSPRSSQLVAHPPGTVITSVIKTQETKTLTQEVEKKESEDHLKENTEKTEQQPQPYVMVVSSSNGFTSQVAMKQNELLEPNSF
# Outline: as §1
# EHF = target: T4, EHF (Homo sapiens, UniProt Q9NZC4 1-300)
# T4 sequence: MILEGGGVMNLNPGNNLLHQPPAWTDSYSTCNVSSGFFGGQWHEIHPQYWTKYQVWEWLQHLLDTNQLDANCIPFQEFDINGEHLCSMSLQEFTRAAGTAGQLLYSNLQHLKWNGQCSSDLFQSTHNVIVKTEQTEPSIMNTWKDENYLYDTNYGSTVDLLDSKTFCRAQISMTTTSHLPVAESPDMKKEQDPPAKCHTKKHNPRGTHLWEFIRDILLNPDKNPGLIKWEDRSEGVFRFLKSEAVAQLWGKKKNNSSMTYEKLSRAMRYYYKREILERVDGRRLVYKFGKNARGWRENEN
# Outline: as §1
# SPI1 = SPI1 (Homo sapiens, UniProt P17947 1-270)
# Outline: as §1
# SPIB = SPIB (Homo sapiens, UniProt Q01892 1-262)
# Sequence of SPIB (Q01892 whole entry): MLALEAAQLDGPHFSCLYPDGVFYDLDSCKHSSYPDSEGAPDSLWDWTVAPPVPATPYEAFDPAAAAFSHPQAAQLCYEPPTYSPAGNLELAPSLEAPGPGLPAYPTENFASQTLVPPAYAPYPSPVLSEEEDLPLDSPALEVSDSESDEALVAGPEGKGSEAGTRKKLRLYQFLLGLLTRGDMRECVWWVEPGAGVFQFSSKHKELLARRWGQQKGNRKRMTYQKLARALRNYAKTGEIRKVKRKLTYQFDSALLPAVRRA
# Outline: as §1
# ELK3 = target: T5, ELK3 (Homo sapiens, UniProt P41970 1-407)
# T5 sequence: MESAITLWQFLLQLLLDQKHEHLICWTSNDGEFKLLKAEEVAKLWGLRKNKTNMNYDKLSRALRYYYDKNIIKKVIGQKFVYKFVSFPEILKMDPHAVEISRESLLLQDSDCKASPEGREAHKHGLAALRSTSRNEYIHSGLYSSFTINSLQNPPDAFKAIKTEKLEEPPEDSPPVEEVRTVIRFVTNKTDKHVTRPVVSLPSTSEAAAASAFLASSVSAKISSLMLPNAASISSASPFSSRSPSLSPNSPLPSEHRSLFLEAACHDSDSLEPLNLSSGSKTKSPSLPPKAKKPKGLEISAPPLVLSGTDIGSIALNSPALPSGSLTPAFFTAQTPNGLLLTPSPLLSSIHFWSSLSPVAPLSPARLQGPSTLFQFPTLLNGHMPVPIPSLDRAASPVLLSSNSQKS
# Outline: as §1
# FEV = target: T6, FEV (Homo sapiens, UniProt Q99581 1-238)
# T6 sequence: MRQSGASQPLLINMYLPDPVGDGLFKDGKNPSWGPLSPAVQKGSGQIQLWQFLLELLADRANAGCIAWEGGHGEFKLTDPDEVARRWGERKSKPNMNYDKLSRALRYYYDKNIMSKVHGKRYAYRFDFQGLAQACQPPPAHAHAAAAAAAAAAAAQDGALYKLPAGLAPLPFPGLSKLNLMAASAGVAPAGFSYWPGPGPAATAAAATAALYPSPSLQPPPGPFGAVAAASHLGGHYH
# Outline: as §1
sequence,measurement,setting,value
CATTGC,binding signal,FLI1,"1.22 fold enrichment (6-mer frequency, TF over GST control)"
same,binding signal,GABPA,"1.08 fold enrichment (6-mer frequency, TF over GST control)"
same,binding signal,ERG,"1.11 fold enrichment (6-mer frequency, TF over GST control)"
same,binding signal,ELF1,"1.09 fold enrichment (6-mer frequency, TF over GST control)"
same,binding signal,EHF,"1.15 fold enrichment (6-mer frequency, TF over GST control)"
same,binding signal,SPI1,"1.05 fold enrichment (6-mer frequency, TF over GST control)"
same,binding signal,SPIB,"1 fold enrichment (6-mer frequency, TF over GST control)"
same,binding signal,ELK3,"1.15 fold enrichment (6-mer frequency, TF over GST control)"
same,binding signal,FEV,"1.04 fold enrichment (6-mer frequency, TF over GST control)"
